# Measurements taken from publication PMC7862700, “An all-to-all approach to the identification of sequence-specific readers for epigenetic DNA modifications on cytosine”.
# Key:
# Experiment in all cases: DAPPL (digital affinity profiling via proximity ligation, sequencing); 10 mM Tris-HCl pH 7.5, 50 mM NaCl, 1 mM DTT, 4% glycerol, room temperature, 30 min; GST-TFs on glutathione beads, 16-mer random dsDNA library, 0.1% formaldehyde crosslink after washing; high values mean tight binding
# FLI1 = biological target: T1, FLI1 (Homo sapiens, UniProt Q01543 1-452); conditions: protein: recombinant; tags: N-terminal GST; dsDNA, one strand shown
# T1 sequence: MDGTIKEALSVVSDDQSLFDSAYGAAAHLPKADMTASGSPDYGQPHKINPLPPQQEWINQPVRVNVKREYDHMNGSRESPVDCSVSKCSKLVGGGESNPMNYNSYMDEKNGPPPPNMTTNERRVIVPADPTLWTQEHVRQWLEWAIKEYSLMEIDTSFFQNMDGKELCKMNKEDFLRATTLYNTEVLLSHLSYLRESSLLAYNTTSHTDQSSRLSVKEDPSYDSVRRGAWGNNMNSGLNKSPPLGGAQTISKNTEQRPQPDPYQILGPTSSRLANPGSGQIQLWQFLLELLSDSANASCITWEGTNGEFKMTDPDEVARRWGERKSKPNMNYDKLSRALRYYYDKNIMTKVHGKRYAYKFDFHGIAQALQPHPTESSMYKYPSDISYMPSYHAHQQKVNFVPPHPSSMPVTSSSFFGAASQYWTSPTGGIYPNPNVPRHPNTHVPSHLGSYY
# Summary of the method: (§1)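 Pools of DNA-barcoded human transcription factors, expressed in yeast as GST fusions on glutathione beads and combined with a tag-only sample, were incubated with 200 nmole of a 16-mer random double-stranded DNA library. Incubation took 30 min at room temperature in Tris/NaCl/DTT/glycerol buffer and was followed by washing, 0.1% formaldehyde crosslinking, proximity ligation (BsaI/T4 ligase, 1 h, 37 °C), PCR amplification and sequencing on an Illumina NextSeq500. Binding signal is the ratio of a hexamer's read frequency for a factor to its frequency for the tag-only sample.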
# ELK1 = biological target: T2, ELK1 (Homo sapiens, UniProt P19419 1-428); conditions: protein: recombinant; tags: N-terminal GST; dsDNA, one strand shown
# T2 sequence: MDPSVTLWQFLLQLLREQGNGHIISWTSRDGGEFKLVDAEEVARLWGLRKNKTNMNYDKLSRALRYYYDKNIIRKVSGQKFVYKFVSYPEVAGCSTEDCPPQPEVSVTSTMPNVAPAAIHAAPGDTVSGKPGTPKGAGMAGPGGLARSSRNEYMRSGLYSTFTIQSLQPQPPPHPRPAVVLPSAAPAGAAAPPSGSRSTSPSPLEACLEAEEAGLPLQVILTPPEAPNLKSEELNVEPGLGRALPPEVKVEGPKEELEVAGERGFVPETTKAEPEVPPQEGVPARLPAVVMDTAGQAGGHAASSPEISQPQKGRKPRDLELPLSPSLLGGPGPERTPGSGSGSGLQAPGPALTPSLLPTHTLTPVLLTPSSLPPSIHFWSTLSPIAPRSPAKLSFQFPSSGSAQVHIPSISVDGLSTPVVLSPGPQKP
# Summary of the method: as §1
# GABPA = biological target: T3, GABPA (Homo sapiens, UniProt Q06546 1-454); conditions: protein: recombinant; tags: N-terminal GST; dsDNA, one strand shown
# T3 sequence: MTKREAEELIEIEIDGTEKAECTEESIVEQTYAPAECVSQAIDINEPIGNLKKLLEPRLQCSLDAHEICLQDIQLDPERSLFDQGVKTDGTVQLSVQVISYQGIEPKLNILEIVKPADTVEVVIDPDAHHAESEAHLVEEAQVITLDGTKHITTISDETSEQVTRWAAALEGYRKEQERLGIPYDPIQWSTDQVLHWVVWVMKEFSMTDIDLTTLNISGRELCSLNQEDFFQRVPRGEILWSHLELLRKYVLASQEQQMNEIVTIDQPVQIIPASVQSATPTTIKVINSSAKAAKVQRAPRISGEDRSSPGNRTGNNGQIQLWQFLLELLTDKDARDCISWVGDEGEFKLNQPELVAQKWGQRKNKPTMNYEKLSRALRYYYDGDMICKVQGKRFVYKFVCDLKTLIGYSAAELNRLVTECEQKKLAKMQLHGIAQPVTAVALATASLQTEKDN
# Summary of the method: as §1
# ERG = biological target: T4, ERG (Homo sapiens, UniProt P11308 1-479); conditions: protein: recombinant; tags: N-terminal GST; dsDNA, one strand shown
# T4 sequence: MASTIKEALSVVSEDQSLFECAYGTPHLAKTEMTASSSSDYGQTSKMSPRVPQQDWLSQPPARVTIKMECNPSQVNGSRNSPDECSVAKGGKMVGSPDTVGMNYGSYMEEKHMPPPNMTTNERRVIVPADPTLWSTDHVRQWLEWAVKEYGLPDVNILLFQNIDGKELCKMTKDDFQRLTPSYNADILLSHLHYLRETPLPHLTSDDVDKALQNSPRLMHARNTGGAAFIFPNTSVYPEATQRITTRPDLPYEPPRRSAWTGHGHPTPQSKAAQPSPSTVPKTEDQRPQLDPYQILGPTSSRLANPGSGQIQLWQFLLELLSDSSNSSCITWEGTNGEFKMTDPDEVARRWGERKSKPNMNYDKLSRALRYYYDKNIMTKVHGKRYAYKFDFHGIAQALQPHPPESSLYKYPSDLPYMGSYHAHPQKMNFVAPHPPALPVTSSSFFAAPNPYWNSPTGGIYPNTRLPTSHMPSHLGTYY
# Summary of the method: as §1
# ELF1 = ELF1 (Homo sapiens, UniProt P32519 1-619); conditions: protein: recombinant; tags: N-terminal GST; dsDNA, one strand shown
# Sequence of ELF1 (P32519 whole entry): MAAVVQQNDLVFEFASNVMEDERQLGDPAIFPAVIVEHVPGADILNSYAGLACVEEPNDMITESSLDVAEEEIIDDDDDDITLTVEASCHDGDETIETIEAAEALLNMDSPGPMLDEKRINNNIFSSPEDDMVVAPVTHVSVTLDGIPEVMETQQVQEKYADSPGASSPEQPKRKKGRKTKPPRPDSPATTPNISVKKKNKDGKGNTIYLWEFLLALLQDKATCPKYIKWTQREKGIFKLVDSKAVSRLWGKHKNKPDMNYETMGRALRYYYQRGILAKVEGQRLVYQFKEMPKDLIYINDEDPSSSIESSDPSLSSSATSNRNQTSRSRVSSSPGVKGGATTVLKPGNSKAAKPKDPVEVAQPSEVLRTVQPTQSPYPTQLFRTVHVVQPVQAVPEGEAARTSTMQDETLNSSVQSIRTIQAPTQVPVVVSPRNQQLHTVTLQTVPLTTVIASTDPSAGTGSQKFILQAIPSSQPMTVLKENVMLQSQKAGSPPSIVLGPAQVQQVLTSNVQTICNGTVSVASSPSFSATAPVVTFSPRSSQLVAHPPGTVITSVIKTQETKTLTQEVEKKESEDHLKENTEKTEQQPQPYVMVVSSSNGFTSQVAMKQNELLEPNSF
# Summary of the method: as §1
# EHF = biological target: T5, EHF (Homo sapiens, UniProt Q9NZC4 1-300); conditions: protein: recombinant; tags: N-terminal GST; dsDNA, one strand shown
# T5 sequence: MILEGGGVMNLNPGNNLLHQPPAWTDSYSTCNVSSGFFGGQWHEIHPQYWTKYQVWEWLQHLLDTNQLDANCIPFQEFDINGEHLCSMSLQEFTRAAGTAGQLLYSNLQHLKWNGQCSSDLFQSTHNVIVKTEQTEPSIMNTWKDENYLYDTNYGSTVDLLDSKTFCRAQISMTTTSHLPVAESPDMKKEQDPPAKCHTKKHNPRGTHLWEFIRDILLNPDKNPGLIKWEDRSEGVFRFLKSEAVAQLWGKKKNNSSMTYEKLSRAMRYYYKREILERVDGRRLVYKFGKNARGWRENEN
# Summary of the method: as §1
# SPI1 = SPI1 (Homo sapiens, UniProt P17947 1-270); conditions: protein: recombinant; tags: N-terminal GST; dsDNA, one strand shown
# Summary of the method: as §1
# SPIB = SPIB (Homo sapiens, UniProt Q01892 1-262); conditions: protein: recombinant; tags: N-terminal GST; dsDNA, one strand shown
# Sequence of SPIB (Q01892 whole entry): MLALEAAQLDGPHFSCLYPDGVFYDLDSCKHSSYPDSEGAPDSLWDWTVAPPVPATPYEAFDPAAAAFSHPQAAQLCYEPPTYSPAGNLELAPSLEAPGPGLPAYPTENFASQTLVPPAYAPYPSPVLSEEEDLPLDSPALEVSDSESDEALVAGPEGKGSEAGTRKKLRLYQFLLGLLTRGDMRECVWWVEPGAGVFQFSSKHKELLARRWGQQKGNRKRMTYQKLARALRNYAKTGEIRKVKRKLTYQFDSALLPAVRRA
# Summary of the method: as §1
# ELK3 = biological target: T6, ELK3 (Homo sapiens, UniProt P41970 1-407); conditions: protein: recombinant; tags: N-terminal GST; dsDNA, one strand shown
# T6 sequence: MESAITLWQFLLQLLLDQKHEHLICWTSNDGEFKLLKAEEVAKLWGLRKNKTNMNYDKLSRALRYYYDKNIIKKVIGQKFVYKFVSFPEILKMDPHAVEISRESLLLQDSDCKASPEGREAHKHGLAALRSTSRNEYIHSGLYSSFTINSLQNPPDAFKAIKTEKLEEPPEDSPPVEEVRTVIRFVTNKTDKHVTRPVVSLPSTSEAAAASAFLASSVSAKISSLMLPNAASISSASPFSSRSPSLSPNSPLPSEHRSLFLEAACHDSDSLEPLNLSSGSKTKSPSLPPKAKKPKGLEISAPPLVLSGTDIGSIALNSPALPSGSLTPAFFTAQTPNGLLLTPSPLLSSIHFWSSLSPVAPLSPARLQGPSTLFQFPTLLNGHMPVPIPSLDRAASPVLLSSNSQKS
# Summary of the method: as §1
# FEV = biological target: T7, FEV (Homo sapiens, UniProt Q99581 1-238); conditions: protein: recombinant; tags: N-terminal GST; dsDNA, one strand shown
# T7 sequence: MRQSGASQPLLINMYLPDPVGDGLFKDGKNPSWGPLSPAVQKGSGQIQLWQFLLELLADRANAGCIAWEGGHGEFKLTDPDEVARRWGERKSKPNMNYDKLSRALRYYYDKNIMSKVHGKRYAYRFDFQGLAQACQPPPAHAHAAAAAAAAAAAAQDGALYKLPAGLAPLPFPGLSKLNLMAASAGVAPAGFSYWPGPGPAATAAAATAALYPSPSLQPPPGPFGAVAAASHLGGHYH
# Summary of the method: as §1
# ETV5 = ETV5 (Homo sapiens, UniProt P41161 1-510); conditions: protein: recombinant; tags: N-terminal GST; dsDNA, one strand shown
# Sequence of ETV5 (P41161 whole entry): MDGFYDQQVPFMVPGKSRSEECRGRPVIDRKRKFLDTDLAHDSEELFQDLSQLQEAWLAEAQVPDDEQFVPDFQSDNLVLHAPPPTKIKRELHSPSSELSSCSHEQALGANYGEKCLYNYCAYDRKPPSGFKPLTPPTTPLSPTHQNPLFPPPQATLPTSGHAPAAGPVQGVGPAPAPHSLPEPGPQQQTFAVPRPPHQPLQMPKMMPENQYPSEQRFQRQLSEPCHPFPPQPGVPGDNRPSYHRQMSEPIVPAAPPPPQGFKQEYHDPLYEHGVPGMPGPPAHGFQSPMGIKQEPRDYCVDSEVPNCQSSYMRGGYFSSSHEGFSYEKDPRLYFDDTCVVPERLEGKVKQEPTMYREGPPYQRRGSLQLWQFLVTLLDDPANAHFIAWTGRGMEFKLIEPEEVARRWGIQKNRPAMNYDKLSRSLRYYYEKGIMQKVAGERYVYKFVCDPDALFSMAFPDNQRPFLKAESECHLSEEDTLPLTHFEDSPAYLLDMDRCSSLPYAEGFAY
# Summary of the method: as §1
# HSF1 = HSF1 (Homo sapiens, UniProt Q00613 1-529); conditions: protein: recombinant; tags: N-terminal GST; chain copies: 3; dsDNA, one strand shown
# Sequence of HSF1 (Q00613 whole entry): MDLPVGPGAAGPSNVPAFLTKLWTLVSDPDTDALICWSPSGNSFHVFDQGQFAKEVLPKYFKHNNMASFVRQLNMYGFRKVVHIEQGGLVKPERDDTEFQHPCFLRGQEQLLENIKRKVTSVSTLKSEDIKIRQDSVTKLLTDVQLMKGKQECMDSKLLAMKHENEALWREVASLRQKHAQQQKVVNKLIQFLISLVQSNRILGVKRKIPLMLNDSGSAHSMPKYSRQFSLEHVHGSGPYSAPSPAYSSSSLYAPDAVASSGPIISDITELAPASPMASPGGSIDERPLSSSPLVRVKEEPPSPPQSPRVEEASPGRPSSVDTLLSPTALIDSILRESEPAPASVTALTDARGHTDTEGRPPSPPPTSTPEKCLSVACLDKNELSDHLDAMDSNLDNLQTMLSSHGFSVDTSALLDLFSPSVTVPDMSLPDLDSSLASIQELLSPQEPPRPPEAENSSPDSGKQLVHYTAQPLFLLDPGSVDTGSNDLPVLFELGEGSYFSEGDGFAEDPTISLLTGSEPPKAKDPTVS
# Summary of the method: as §1
# SPIC = biological target: T8, SPIC (Homo sapiens, UniProt Q8N5J4 1-248); conditions: protein: recombinant; tags: N-terminal GST; dsDNA, one strand shown
# T8 sequence: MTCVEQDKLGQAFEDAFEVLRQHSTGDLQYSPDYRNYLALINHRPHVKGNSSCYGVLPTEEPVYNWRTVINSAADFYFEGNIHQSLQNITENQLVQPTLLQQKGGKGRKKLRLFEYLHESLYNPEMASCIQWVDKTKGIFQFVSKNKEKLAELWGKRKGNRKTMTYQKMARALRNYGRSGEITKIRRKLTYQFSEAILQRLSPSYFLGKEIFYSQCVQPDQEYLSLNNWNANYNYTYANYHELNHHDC
# Summary of the method: as §1
# ELF4 = ELF4 (Homo sapiens, UniProt Q99607 1-663); conditions: protein: recombinant; tags: N-terminal GST; dsDNA, one strand shown
# Sequence of ELF4 (Q99607 whole entry): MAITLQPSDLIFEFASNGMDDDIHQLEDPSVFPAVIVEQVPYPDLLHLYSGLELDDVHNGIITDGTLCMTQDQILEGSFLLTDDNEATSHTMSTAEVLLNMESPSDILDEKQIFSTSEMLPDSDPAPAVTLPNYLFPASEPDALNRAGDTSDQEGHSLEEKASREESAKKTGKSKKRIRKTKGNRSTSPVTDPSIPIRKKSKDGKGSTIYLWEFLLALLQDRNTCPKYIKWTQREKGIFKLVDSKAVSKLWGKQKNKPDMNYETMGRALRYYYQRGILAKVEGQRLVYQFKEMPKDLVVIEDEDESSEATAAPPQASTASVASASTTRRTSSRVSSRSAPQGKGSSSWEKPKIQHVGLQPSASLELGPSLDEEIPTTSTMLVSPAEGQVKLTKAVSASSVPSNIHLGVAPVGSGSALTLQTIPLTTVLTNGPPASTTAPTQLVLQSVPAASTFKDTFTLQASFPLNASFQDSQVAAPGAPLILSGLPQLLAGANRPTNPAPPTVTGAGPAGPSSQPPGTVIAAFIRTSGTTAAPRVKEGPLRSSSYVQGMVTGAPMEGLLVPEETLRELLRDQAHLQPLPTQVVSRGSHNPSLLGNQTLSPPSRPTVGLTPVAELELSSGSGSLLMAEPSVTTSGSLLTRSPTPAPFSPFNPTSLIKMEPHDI
# Summary of the method: as §1
# ELK4 = biological target: T9, ELK4 (Homo sapiens, UniProt P28324-2 1-405); conditions: protein: recombinant; tags: N-terminal GST; dsDNA, one strand shown
# T9 sequence: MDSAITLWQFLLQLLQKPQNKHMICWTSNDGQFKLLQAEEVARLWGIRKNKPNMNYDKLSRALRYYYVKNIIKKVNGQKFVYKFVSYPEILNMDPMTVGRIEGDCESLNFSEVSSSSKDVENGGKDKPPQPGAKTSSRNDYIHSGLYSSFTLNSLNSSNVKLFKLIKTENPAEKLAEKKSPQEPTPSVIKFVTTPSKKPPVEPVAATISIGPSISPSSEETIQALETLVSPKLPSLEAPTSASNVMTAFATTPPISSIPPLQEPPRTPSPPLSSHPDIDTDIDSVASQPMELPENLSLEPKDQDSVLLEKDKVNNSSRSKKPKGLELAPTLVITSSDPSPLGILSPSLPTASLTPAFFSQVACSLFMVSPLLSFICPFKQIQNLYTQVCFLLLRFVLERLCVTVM
# Summary of the method: as §1
# ETV2 = biological target: T10, ETV2 (Homo sapiens, UniProt O00321 1-342); conditions: protein: recombinant; tags: N-terminal GST; dsDNA, one strand shown
# T10 sequence: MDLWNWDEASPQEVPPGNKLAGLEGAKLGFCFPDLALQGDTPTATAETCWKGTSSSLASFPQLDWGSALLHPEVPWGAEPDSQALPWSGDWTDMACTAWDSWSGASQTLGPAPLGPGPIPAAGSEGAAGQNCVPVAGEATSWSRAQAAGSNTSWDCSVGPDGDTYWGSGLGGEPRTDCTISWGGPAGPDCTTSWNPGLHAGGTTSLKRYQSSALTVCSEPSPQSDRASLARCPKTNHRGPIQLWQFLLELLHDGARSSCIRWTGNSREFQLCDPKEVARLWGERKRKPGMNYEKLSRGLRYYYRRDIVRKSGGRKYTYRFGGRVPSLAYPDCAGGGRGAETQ
# Summary of the method: as §1
# ELF3 = biological target: T11, ELF3 (Homo sapiens, UniProt P78545 1-371); conditions: protein: recombinant; tags: N-terminal GST; dsDNA, one strand shown
# T11 sequence: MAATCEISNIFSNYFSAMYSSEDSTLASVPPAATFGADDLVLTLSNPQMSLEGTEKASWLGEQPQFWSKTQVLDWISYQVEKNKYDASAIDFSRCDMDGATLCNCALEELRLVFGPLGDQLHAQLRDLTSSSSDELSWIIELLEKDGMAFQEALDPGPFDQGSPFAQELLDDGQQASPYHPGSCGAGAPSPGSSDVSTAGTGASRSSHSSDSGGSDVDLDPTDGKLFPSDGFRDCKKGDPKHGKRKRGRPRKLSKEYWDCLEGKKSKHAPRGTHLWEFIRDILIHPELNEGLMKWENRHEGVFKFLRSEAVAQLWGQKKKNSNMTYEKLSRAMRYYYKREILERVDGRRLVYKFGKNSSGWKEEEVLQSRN
# Summary of the method: as §1
# CRX = CRX (Homo sapiens, UniProt O43186 1-299); conditions: protein: recombinant; tags: N-terminal GST; dsDNA, one strand shown
# Sequence of CRX (O43186 whole entry): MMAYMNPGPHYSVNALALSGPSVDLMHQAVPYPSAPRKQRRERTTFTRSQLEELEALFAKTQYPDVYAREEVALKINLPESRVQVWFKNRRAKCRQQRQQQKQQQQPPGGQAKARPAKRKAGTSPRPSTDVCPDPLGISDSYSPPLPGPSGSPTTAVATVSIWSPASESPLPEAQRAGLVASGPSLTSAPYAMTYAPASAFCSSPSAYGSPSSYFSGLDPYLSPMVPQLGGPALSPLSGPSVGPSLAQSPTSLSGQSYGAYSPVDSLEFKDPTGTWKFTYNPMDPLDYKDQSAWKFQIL
# Summary of the method: as §1
# ETV1 = ETV1 (Homo sapiens, UniProt P50549 1-477); conditions: protein: recombinant; tags: N-terminal GST; dsDNA, one strand shown
# Sequence of ETV1 (P50549 whole entry): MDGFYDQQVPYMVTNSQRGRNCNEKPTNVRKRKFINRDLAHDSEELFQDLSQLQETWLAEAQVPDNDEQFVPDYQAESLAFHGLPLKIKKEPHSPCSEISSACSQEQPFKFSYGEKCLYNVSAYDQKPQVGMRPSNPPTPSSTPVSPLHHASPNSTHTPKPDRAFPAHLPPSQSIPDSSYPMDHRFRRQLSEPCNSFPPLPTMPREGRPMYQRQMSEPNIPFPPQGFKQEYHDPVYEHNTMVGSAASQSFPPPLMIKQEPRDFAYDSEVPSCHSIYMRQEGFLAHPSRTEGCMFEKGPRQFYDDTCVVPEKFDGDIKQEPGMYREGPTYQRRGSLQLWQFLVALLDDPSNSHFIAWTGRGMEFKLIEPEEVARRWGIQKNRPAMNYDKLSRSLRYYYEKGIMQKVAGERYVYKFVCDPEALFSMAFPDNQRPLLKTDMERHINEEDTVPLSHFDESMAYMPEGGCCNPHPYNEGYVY
# Summary of the method: as §1
sequence,measurement,setting,value
AGCTCC,binding signal,FLI1,"1.38 fold enrichment (6-mer frequency, TF over GST control)"
same,binding signal,ELK1,"1.23 fold enrichment (6-mer frequency, TF over GST control)"
same,binding signal,GABPA,"1.32 fold enrichment (6-mer frequency, TF over GST control)"
same,binding signal,ERG,"1.2 fold enrichment (6-mer frequency, TF over GST control)"
same,binding signal,ELF1,"1.28 fold enrichment (6-mer frequency, TF over GST control)"
same,binding signal,EHF,"1.31 fold enrichment (6-mer frequency, TF over GST control)"
same,binding signal,SPI1,"1.25 fold enrichment (6-mer frequency, TF over GST control)"
same,binding signal,SPIB,"1.21 fold enrichment (6-mer frequency, TF over GST control)"
same,binding signal,ELK3,"1.17 fold enrichment (6-mer frequency, TF over GST control)"
same,binding signal,FEV,"1.26 fold enrichment (6-mer frequency, TF over GST control)"
same,binding signal,ETV5,"1.29 fold enrichment (6-mer frequency, TF over GST control)"
same,binding signal,HSF1,"1.22 fold enrichment (6-mer frequency, TF over GST control)"
same,binding signal,SPIC,"1.26 fold enrichment (6-mer frequency, TF over GST control)"
same,binding signal,ELF4,"1.43 fold enrichment (6-mer frequency, TF over GST control)"
same,binding signal,ELK4,"1.16 fold enrichment (6-mer frequency, TF over GST control)"
same,binding signal,ETV2,"1.35 fold enrichment (6-mer frequency, TF over GST control)"
same,binding signal,ELF3,"1.33 fold enrichment (6-mer frequency, TF over GST control)"
same,binding signal,CRX,"1.3 fold enrichment (6-mer frequency, TF over GST control)"
same,binding signal,ETV1,"1.29 fold enrichment (6-mer frequency, TF over GST control)"
